Measurements reported in PubChem BioAssay AID1159580 (chemical genetic matrix, 2015).
Where “and” joins values, the source holds several entries; their conditions need not be identical. Equal entries are not always repeated. The whole screen tested about 5,500 compounds, of which about 2,000 (36%) were called active. Another 18% or so got no clear call; they are omitted. Cut-off read from the data, not from the text of the source: active = normalized growth mostly below about 0.91 (no sharp cut-off); inconclusive = no clear call, values can overlap the other calls; inactive = mostly above about 0.92. This is one part of the list.

Experiment: chemical genetic growth profiling, strain panel (AID 1159580);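 note: tested at 20 µM; growth read once vehicle control cultures reached saturation at 30 °C; 1 = growth at the plate median or of vehicle wells; lower values mean less growth of the strain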
Settings: S. cerevisiae deletion strains, growth OD

Measured: normalized growth

CN1CCN(C(c2ccccc2)c2ccccc2)CC1
inactive: locus YAL013W, strain DEP1, active compounds read low 0.996 | locus YAL021C, strain ccr4, active compounds read low 0.973 | locus YAL026C, strain drs2, active compounds read low 0.988 | locus YAL030W, strain snc1, active compounds read low 0.996 | locus YBL061C, strain skt5, active compounds read low 0.993 | locus YBR009C, strain hhf1, active compounds read low 1.01 | locus YBR021W, strain FUR4, active compounds read low 0.998 | locus YBR023C, strain chs3, active compounds read low 0.985 | locus YBR171W, strain sec66, active compounds read low 0.975 | locus YBR229C, strain ROT2, active compounds read low 1.01 | locus YBR231C, strain swc5, active compounds read low 0.966 | locus YBR279W, strain paf1, active compounds read low 0.995 | locus YCL011C, strain gbp2, active compounds read low 0.998 | locus YCL016C, strain dcc1, active compounds read low 0.973 | locus YCL029C, strain bik1, active compounds read low 0.973 | locus YCL069W, strain vba3, active compounds read low 0.995 | locus YCR088W, strain abp1, active compounds read low 0.983 | locus YDL005C, strain med2, active compounds read low 0.969 | locus YDL035C, strain GPR1, active compounds read low 0.984 | locus YDL040C, strain nat1, active compounds read low 0.98 | locus YDL074C, strain BRE1, active compounds read low 0.993 | locus YDL101C, strain DUN1, active compounds read low 1 | locus YDL134C, strain PPH21, active compounds read low 1.01 | locus YDL185W, strain tfp1, active compounds read low 0.942 | locus YDL192W, strain arf1, active compounds read low 0.971 | locus YDR001C, strain nth1, active compounds read low 1.02 | locus YDR069C, strain doa4, active compounds read low 0.964 | locus YDR101C, strain arx1, active compounds read low 0.988 | locus YDR137W, strain rgp1, active compounds read low 0.994 | locus YDR150W, strain NUM1, active compounds read low 0.989 | locus YDR159W, strain sac3, active compounds read low 0.991 | locus YDR162C, strain NBP2, active compounds read low 1.01 | locus YDR195W, strain ref2 0.958 | locus YDR297W, strain sur2, active compounds read low 0.996 | locus YDR318W, strain mcm21, active compounds read low 0.969 | locus YDR334W, strain swr1, active compounds read low 0.977 | locus YDR335W, strain msn5, active compounds read low 0.994 | locus YDR388W, active compounds read low 0.966 | locus YDR392W, strain spt3, active compounds read low 0.915 | locus YDR502C, strain sam2, active compounds read low 0.978 | locus YEL003W, strain gim4, active compounds read low 0.984 | locus YEL037C, strain rad23, active compounds read low 0.988 | locus YEL061C, strain CIN8 (second series), active compounds read low 0.997 | locus YEL061C, strain CIN8, active compounds read low 0.975 | locus YER015W, strain faa2, active compounds read low 0.979 | locus YER016W, strain bim1, active compounds read low 0.971 | locus YER110C, active compounds read low 0.973 | locus YER111C, strain swi4, active compounds read low 0.983 | locus YER155C, strain BEM2 (second series), active compounds read low 0.932 | locus YER155C, strain BEM2, active compounds read low 1 | locus YER167W, strain BCK2, active compounds read low 0.997 | locus YFR010W, strain ubp6, active compounds read low 0.99 | locus YGL078C, strain dbp3, active compounds read low 0.989 | locus YGL086W, strain mad1, active compounds read low 0.983 | locus YGL167C, strain pmr1, active compounds read low 0.98 | locus YGL173C, strain kem1, active compounds read low 0.979 | locus YGL227W, strain vid30, active compounds read low 0.968 | locus YGL240W, strain doc1, active compounds read low 1.01 | locus YGL248W, strain PDE1, active compounds read low 1 | locus YGL253W, strain hxk2, active compounds read low 0.985 | locus YGR078C, strain PAC10, active compounds read low 0.998 | locus YGR135W, strain pre9, active compounds read low 0.979 | locus YGR229C, strain SMI1, active compounds read low 1.03 | locus YGR252W, strain gcn5, active compounds read low 1.03 | locus YHR013C, strain ard1, active compounds read low 0.902 | locus YHR027C, strain rpn1, active compounds read low 0.985 | locus YHR030C, strain SLT2, active compounds read low 0.995 and 0.998 | locus YHR079C, strain IRE1 (second series), active compounds read low 0.969 | locus YHR079C, strain IRE1, active compounds read low 0.992 | locus YHR094C, strain hxt1, active compounds read low 0.965 | locus YHR129C, strain ARP1, active compounds read low 0.999 | locus YHR142W, strain chs7, active compounds read low 1 | locus YHR200W, strain rpn10, active compounds read low 0.966 | locus YIL066C, strain RNR3, active compounds read low 1 | locus YIL073C, strain SPO22, active compounds read low 0.965 | locus YIL125W, strain kgd1, active compounds read low 0.981 | locus YIR030C, strain dcg1, active compounds read low 0.967 | locus YJL092W, strain hpr5, active compounds read low 0.991 | locus YJL095W, strain BCK1 (second series), active compounds read low 0.993 | locus YJL095W, strain BCK1, active compounds read low 0.966 and 0.998 | locus YJL115W, strain asf1, active compounds read low 0.996 | locus YJL129C, strain trk1, active compounds read low 0.968 | locus YJL134W, strain LCB3, active compounds read low 0.997 | locus YJL154C, strain vps35, active compounds read low 0.999 | locus YJL164C, strain tpk1, active compounds read low 1.02 | locus YJL166W, strain qcr8, active compounds read low 1.01 | locus YJL168C, strain set2, active compounds read low 0.968 | locus YJL187C, strain SWE1 (second series), active compounds read low 0.999 | locus YJL187C, strain SWE1, active compounds read low 0.994 | locus YJR043C, strain POL32, active compounds read low 1.01 | locus YJR066W, strain TOR1, active compounds read low 0.994
